About 83,000 compounds went through this panel and 20% of them were active in at least one assay; those are over-represented in the sample as a whole.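 Values shown are percent growth following 48 h exposure of cells in 96-well plates to a single concentration of compound; below 10 was considered active.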 Values without a mark were called inactive. Calls of active or inactive are those of the source.
System: SNB-75 CNS
Experiment: NCI-60 one-dose screen, 48 h (100 = growth as untreated, 0 = no growth, -100 = all killed)
Conditions: 10 µM unless noted
Description: Growth inhibition of the SNB-75 human tumor cell line is measured as a screen for anti-cancer activity. Cells are grown in 96 well plates and exposed to the test compound for 48 hours. Compounds are tested at a single concentration, which is 10^-5 M for most compounds. The reported endpoint is percent growth (GI% or GIPRCNT), where numbers from 0 - 100% represent growth inhibition, and numbers from -100% - 0 represent cell death. For example, a value of 40 represents 60% growth inhibition. A value of 0 means no net growth occurred over the course of the experiment. A value of -40 indicates 40% of cells at the beginning of the experiment died by the end of the experiment. A value of -100 means all cells are dead at the end of the experiment.
NCI-60 Human Tumor Cell Lines Screen was performed using the standard one-dose NCI protocol, which is described in more detail at https://dtp.cancer.gov/discovery_development/nci-60/default.htm.
Compounds with GIPRCNT values below 10 were considered active. Activity score was based on GIPRCNT using the following formula: […]
Score is 0 for GIPRCNT values of 100 or above, 50 for GIPRCNT values of 0, and 100 for GIPRCNT values of -100.

SMILES | growth
COc1ccc2c(OCc3nnc4ccc(-c5ccccc5)nn34)ccnc2c1 | 93.5% [2.5 µM]
Cn1nccc1Nc1nccc(-c2ccn([C@H](CO)c3ccc(Cl)c(F)c3)c(=O)c2)n1 | 101%
O=C1NC(=O)[C@@H](c2cn3c4c(cccc24)CCC3)[C@@H]1c1c[nH]c2ccccc12 | 5.51% (active)
CC(=O)C(C(C)=O)C(c1ccccc1)C(C(C)=O)C(C)=O | 95.1%
CC(=O)OC1Oc2ccccc2-c2oc(=O)c(-c3cc4ccc(N(C)C)cc4oc3=O)cc21 (stereo not given) | 71.1%
C=CC(=O)N(C)[C@H]1C[C@H]2OC(C)(C1OC)n1c3ccccc3c3c4c(c5c6ccccc6n2c5c31)C(=O)NC4 (stereo not given in full) | -16.8% (active)
COc1ccc2c(CCC(c3ccccc3)c3ccccc3)c3[n+](cc2c1OC)CCc1cc2c(cc1-3)OCO2 | 37.1%
COc1cc(Nc2c(C#N)cnc3cc(OCCCN4CCN(C)CC4)c(OC)cc23)c(Cl)cc1Cl | 87.6%
C[C@@H](Oc1cc(-n2cnc3ccc(CN4CCN(C)CC4)cc32)sc1C(N)=O)c1ccccc1C(F)(F)F | -5.55% (active)
CCc1nc2cc(/C=C/C(=O)NO)ccc2c(=O)n1CCc1ccc(OC)cc1 | 24.1%
CS(=O)(=O)CCNCc1ccc(-c2ccc3ncnc(Nc4ccc(OCc5cccc(F)c5)c(Cl)c4)c3c2)o1 | -97.2% (active)
CN1CC[C@H](c2c(O)cc(O)c3c(=O)cc(-c4ccccc4Cl)oc23)[C@H](O)C1 | -59.7% (active)
CCOc1cc2ncc(C#N)c(Nc3ccc(F)c(Cl)c3)c2cc1NC(=O)/C=C/CN(C)C | -98.5% (active)
NS(=O)(=O)c1ccc(CCN2C(=O)/C(=C\c3ccc(Cl)cc3)C=C2c2ccc3ccccc3c2)cc1 | 78.1%
N#Cc1c(C(F)(F)F)cc(Nc2ccc3nc(NCCN4CCCC4)oc3c2)n2c1nc1ccccc12 | 82.6%
O=C(N/N=C/c1ccc(Cl)cc1)c1cc(-c2cc3ccccc3o2)nn1-c1ccccc1 | 86.5%
COCC(=O)NC/C=C/c1ccc2ncnc(Nc3ccc(Oc4ccc(C)nc4)c(C)c3)c2c1 | 57.2%
CN(c1ncccc1CNc1nc(Nc2ccc3c(c2)CC(=O)N3)ncc1C(F)(F)F)S(C)(=O)=O | -43.3% (active)
CC[n+]1c(/C=C/C=C2\N(C)c3ccccc3C2(C)C)sc2ccccc21 | 28.8%
Ic1ccccc1-c1ccccc1 | 95.3%

SMILES | growth
CCCCn1c(C)nc2ccc(Nc3nc(N4CCN(C)CC4)nc4nc[nH]c34)cc21 | 63.5%
C=C1[C@@H](O)C[C@H]2C(C)(C)C[C@H](Cl)C[C@]2(C)[C@H]1C[C@H](O)[C@H]1CC(=O)NC1=O | -37.2% (active)
COc1cc2nc(Nc3cccc(Cl)c3)nc(N)c2cc1OC | 94.5%
CCN(CC)CCN1C(=O)c2cccc3c(-c4ccc5c(c4)ncn5C4CCCCC4)ccc(c23)C1=O | 4.41% (active)
COc1cc2c3c(c1)nc(C)n3CCC2 | 83.4%
C[C@@H](NC(=O)c1ncnc(N)c1Cl)c1ncc(C(=O)Nc2cc(C(F)(F)F)c(Cl)cn2)s1 | 103%
C=C1CC[C@@H]2[C@](C)(COC(C)=O)[C@H](OC(C)=O)CC[C@@]2(C)[C@@H]1C/C=C1/C(=O)OC[C@H]1OC(C)=O | 44.9%
COc1ccc(-c2ccc3ncc4c(c3c2)n(-c2ccc(N3CCNCC3)c(C(F)(F)F)c2)c(=O)n4C)cn1 | -95.1% (active)
Nc1ncnc2c1c(-c1cccc(OCc3ccccc3)c1)cn2C1CC(CN2CCC2)C1 (stereo not given) | -28.7% (active)
COc1ccc(-c2cnc(-c3ccc(Cl)cc3)[nH]2)cc1OC | 72.8%
O=C(COc1ccc(/C=C2\Cc3ccc(Cl)cc3C2=O)cc1)Nc1nccs1 | 86.6%
Cc1cc([C@@H](C)Nc2ccccc2C(=O)O)c2nc(N3CCOCC3)cc(=O)n2c1 | -19.5% (active)
CCN(CC)CCNc1ccc(N=Nc2cnc3ccccc3c2)c2ccccc12 | -56.8% (active)
CN(C[C@@H]1COCCO1)S(=O)(=O)Nc1ccc2ccc3ncc(-c4cnn(C)c4)cc3c(=O)c2c1 | 13.6%
CCc1ccc(/C=C/c2ccc(O)c3ncccc23)[n+](C)c1 | 48.1%
O=c1[nH]c(N2CCOCC2)nc2scc(-c3ccccc3)c12 | 84.3%
CC[C@H](Nc1ncnc2nc[nH]c12)c1nc2cccc(F)c2c(=O)n1-c1ccccc1 | 25.8%
Nc1c(C(=O)c2ccccc2)sc2nc(-c3cccs3)ccc12 | 32.4%
CC[C@@H]1C(=O)N(C)c2cnc(Nc3ccc(C(=O)NC4CCN(C)CC4)cc3OC)nc2N1C1CCCC1 | -0.626% (active)
COc1cc2nccc(Oc3ccc(NC(=O)Nc4cc(C)on4)c(Cl)c3)c2cc1OC | -6.16% (active)
